# From PubChem BioAssay AID686979 (National Center for Advancing Translational Sciences (NCATS), 2013)
# Values joined by “and” are separate entries in the source; they are usually repeats but may differ in a detail not shown here. Identical values can stand only once. Among all 420,000 compounds or so, about 50,000 (12%) were called active. About 26% were inconclusive and are not listed. Calls come from the whole dose curve; as a rule, active = well fitted inhibition curve with a large enough effect; inconclusive = small, poorly fitted or top-dose-only effect; inactive = flat fitted curve, though single readings scatter. The list comes from a sample in which actives are over-represented; it also holds similar structures and randomly drawn compounds. Where a call stands in place of a potency, no number is given.
# Test: qHTS for Inhibitors of human tyrosyl-DNA phosphodiesterase 1 (TDP1): qHTS in cells in presence of CPT; note: nearly all actives have a fitted effect of over 55% in size
# Settings: chicken DT40 Tdp1-/-;hTDP1 cells + 20 nM CPT, ATP luminescence, 48 h; series mostly up to 46.2 µM
# Method in brief: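 Chicken DT40 Tdp1-/- cells complemented with human TDP1, 400 cells/well, exposed to compounds plus 20 nM camptothecin for at least 48 h at 37 C; viability read as ATP content by CellTiter-Glo luminescence.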
# Potency is the fitted concentration of half-maximal effect.
row,SMILES,Potency
1,COC(=O)c1scc(C)c1NC(=O)CSc1ccc(Cl)cc1,inactive
2,CCCN(c1ccc(C)cc1)c1nc(=O)c2cccnc2s1,inactive
3,Cc1cc2nc(NC(=O)c3ccc(S(=O)(=O)N4CCOCC4)cc3)sc2cc1C,inactive
4,CCOc1c2ccc(C(=O)NC3CCCc4ccccc43)cc2nn1CC (configuration not stated),inactive
5,O=C1c2ccccc2C(=O)N1CCOc1ccc(F)cc1,inactive
6,CC(C)C(=O)Nc1c2c(nn1-c1ccccc1)CSC2,inactive
7,COc1ccc(-c2cc(C(F)(F)F)n3nc(-c4ccccc4)cc3n2)cc1OC,10.3 µM (active)
8,O=C(Nc1ccc(F)cc1)c1cccnc1N1CCOCC1,inactive
9,CCc1cccc(NC(=O)CCNS(=O)(=O)c2cccc3nonc23)c1,inactive
10,COc1cc(CNCCSc2nnnn2C)ccc1OCc1c(F)cccc1Cl,inactive
11,CCN1C(=O)[C@H]2[C@@H](c3ccccc3)N[C@]3(CCCN(Cc4ccc(C)cc4)C3=O)[C@H]2C1=O,inactive
12,CCN(CC)CCCN=Cc1c(O)n(-c2ccc(C)cc2)c(=O)c2ccccc12,inactive
13,Cc1cc([N+](=O)[O-])c(NC2CCCCC2)c([N+](=O)[O-])c1,inactive
14,Cc1ccc(C(=O)Nc2nnc(-c3ccncc3)s2)o1,inactive
15,Cc1[nH]n(-c2ccccc2)c(=O)c1N=Nc1ccccc1C(=O)N1CCCCC1,inactive
16,CCN(CC)S(=O)(=O)c1ccc2c(c1)c(=O)c(C(=O)N1CCN(c3cccc(Cl)c3)CC1)cn2C,inactive
17,Cc1ccc(C(=O)OCC(=O)Nc2ccc(Cl)cn2)cc1S(=O)(=O)N1CCOCC1,inactive
18,CCOc1ccccc1NC(=S)N1CCN(c2cccc(C)c2C)CC1,11.6 µM (active)
19,COc1cc(=O)[nH]c(=O)n1C(=O)Cc1ccccc1,13 µM (active)
20,CC(C)(C)NC(=O)Cn1cnc2cc([N+](=O)[O-])ccc2c1=O,inactive
21,COc1ccc(NC(=O)CN2CCN(S(=O)(=O)c3ccc(F)cc3)CC2)cc1Cl,inactive
22,COCCNc1nnc(SCC(=O)NNC(=O)c2ccco2)s1,inactive
23,COc1ccc(C)c(Cn2c(-c3nonc3N)nc3ccccc32)c1,2.59 µM (active)

row,SMILES,Potency
1,COc1ccc(C(=S)Nc2ccccc2)cc1,inactive
2,Cc1ccnc(-n2sc3ccccc3c2=O)n1,7.31 µM (active)
3,O=C(CSc1ccc(-c2ccccc2)nn1)NCC1CCCO1 (configuration not stated),inactive
4,c1ccc(-n2nnnc2N2CCOCC2)cc1,inactive
5,Cc1ccc(C(=O)N/C(=C\c2cn(S(=O)(=O)N(C)C)c3ccccc23)C(=O)N2CCCC2)cc1,inactive
6,CCOc1nc(-c2ccc(OC)cc2)ccc1-c1noc(-c2cc(OC)c(OC)c(OC)c2)n1,5.17 µM (active)
7,CN(c1ccccc1)S(=O)(=O)c1ccc(Cl)c(C(=O)OCC(N)=O)c1,inactive
8,C/C(=N\NS(=O)(=O)c1cccc([N+](=O)[O-])c1)c1cc2ccccc2o1,inactive
9,O=C(Nc1ccccc1)Nc1ccc(C(F)(F)F)cn1,inactive
10,COc1cccc(-n2ccn(CC(=O)NCc3ccc(C)cc3)c(=O)c2=O)c1,inactive
11,CNC[C@@H]1Oc2c(NS(C)(=O)=O)cccc2C(=O)N([C@@H](C)CO)C[C@H]1C,inactive
12,COc1ccc(C(=O)CCC(=O)Nc2ccc(Cl)cc2)cc1,inactive
13,CCCC[C@@H]1CN=C(N)N1CCCC,9.2 µM (active)
14,Oc1ccccc1C=NC1CCCCC1N=Cc1ccccc1O (configuration not stated),inactive
15,CC(=O)N1c2ccc(S(=O)(=O)N3CCCC(C(=O)Nc4cccc(F)c4)C3)cc2CC1C (configuration not stated),11.6 µM (active)
16,O=C(CSc1nnc(-c2ccccn2)n1-c1ccccc1)Nc1ccc2c(c1)OCO2,inactive
17,Cc1cnc(NC(=O)CSc2c(Cl)cccc2Cl)s1,14.6 µM (active)
18,CCCCNC(=O)CSc1nc2n[nH]c(C)c2c(=N)n1-c1cccc(Cl)c1C,16.4 µM (active) and 11.6 µM (active)
19,O=C(C1CCN(S(=O)(=O)c2cnc[nH]2)CC1)N1CCN(Cc2ccc3c(c2)OCO3)CC1,20.6 µM (active)
20,COCCN1CCn2c(nc3cc(NS(C)(=O)=O)ccc32)C1,inactive
21,CCCC(=O)Nc1cccc(NC(=S)NC(=O)C(C)Oc2ccc(Cl)cc2Cl)c1 (configuration not stated),inactive
22,O=C(CCCC(=O)N1CCN(c2cccc(Cl)c2)CC1)c1ccccc1,14.6 µM (active)
23,CCOC(=O)C1CCCN(C(=O)c2cccc3ccccc23)CC1 (configuration not stated),inactive

row,SMILES,Potency
1,c1ccc2sc(NN=C3CCCC3)nc2c1,inactive
2,Nc1c(N(CCCO)C(=O)C2CCCC2)c(=O)[nH]c(=O)n1Cc1ccccc1,inactive
3,Cc1cc(=O)oc2c(C)c(OCC(=O)NCCc3ccc(S(N)(=O)=O)cc3)ccc12,inactive
4,O=C(Nc1cccc(S(=O)(=O)Nc2ccc(Cl)cc2)c1)c1ccc2c(c1)OCCO2,13 µM (active)
5,Nc1ncnc2c1ncn2C1CC(O)C(CO)O1 (configuration not stated),1.16 µM (active)
6,O=C(CCC(=O)n1ncc2ccccc21)NCc1ccccc1Cl,inactive
7,O=C(c1cn(-c2ccccc2)nc1-c1cc2ccccc2oc1=O)N1CCOCC1,inactive
8,Cc1onc(-c2ccccc2)c1C(=O)N=C(N)c1ccc(Cl)cc1,inactive
9,NNC(=O)CSc1nnc(-c2ccccc2)n1-c1ccccc1,inactive
10,COc1ccc(C(=O)Nc2ncc3c(n2)-c2ccccc2CC3)cc1,inactive
11,COc1ccc(C2CC(c3cccs3)=NN2C(=O)CSc2nnc(N)s2)cc1OC (configuration not stated),inactive
12,CC(OC(=O)CCc1nc(=O)c2ccccc2n1C)C(=O)NCc1ccc2c(c1)OCO2 (configuration not stated),inactive
13,NC(=O)COc1ccc2c3c(c(=O)oc2c1)CCCCC3,inactive
14,Cc1ccccc1NC(=O)CCNS(=O)(=O)c1ccc2[nH]c(=O)oc2c1,inactive
15,CN(Cc1ccccc1)C(=O)C(=O)c1cn(CC(=O)N2CCCC2)c2ccccc12,inactive
16,CN1C/C(=C/c2cccs2)C(=O)/C(=C\c2cccs2)C1,inactive
17,CN(C)S(=O)(=O)c1ccc(N2CCCC2=O)c([N+](=O)[O-])c1,inactive
18,OC(COc1ccc2ccccc2c1)CN1CCOCC1 (configuration not stated),inactive
19,O=C(COC(=O)c1cccs1)NCc1cccs1,inactive
20,CN(C(=O)CN1C(=O)NC(C)(CCc2ccccc2)C1=O)c1ccccc1 (configuration not stated),inactive
21,Cc1cc(Nc2cccc(F)c2)n2ncnc2n1,inactive
